Reference: PubChem BioAssay (Tox21)
Results filed as inconclusive are left out. Active and inactive are the calls of the source. Unless noted, calls come from the whole dose curve.

Tests used:
[1] = Nuclear factor erythroid 2-related factor 2/antioxidant responsive element (Nrf2/ARE) small molecule agonists: qHTS cell viability counter screen in human keratinocytes (AID 1919968; active = well fitted curve in the direction sought with a large enough effect in the repeat runs; an effect the other way counts as inactive or inconclusive; note: nearly all actives have a fitted effect of over 55% in size)
How it was run: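 In human HaCaT keratinocytes stably expressing an ARE-driven luciferase, compound exposure lasted 23 h at 37 C under 5% CO2. Viable cells are quantified with a protease-based fluorogenic reagent (CellTiter-Fluor) read 1 h after addition.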

[2] = Nuclear factor erythroid 2-related factor 2/antioxidant responsive element (Nrf2/ARE) small molecule agonists: luciferase reporter gene qHTS assay in human keratinocytes (AID 1919969); note: nearly all actives have a fitted effect of over 35% in size
[3] = target: Gonadotropin-releasing hormone receptor (Homo sapiens) (UniProt P30968); assay: Human gonadotropin-releasing hormone receptor (GnRHR) small molecule agonists, calcium flux assay in GnRHR-HEK293 cells (AID 1920063); note: nearly all actives have a fitted effect of over 35% in size
Sequence of Gonadotropin-releasing hormone receptor (Homo sapiens) (P30968 whole entry, looked up): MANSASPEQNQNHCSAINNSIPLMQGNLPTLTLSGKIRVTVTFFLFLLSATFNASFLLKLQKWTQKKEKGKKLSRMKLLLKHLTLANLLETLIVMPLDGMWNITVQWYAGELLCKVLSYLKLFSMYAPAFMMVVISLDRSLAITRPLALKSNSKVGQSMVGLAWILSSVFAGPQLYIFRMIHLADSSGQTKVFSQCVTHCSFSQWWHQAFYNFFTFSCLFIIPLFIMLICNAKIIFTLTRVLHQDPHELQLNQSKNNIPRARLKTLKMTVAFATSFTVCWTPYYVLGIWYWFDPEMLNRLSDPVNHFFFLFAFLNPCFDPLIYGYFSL
How it was run: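 Intracellular calcium rise is the read-out: engineered human GnRHR HEK293 cells, dye-loaded, are exposed to DMSO-dissolved compounds and fluorescence at Ex/Em 480/540 is tracked for 3 min.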

[4] = target: KiSS-1 receptor (Homo sapiens) (UniProt Q969F8); assay: Human kisspeptin (KISS1R) small molecule agonists, calcium flux assay in KISS1R-HEK293 cells (AID 1920064; active = well fitted curve in the direction sought with a large enough effect in the repeat runs; an effect the other way counts as inactive or inconclusive)
Sequence of KiSS-1 receptor (Homo sapiens) (Q969F8 whole entry, looked up): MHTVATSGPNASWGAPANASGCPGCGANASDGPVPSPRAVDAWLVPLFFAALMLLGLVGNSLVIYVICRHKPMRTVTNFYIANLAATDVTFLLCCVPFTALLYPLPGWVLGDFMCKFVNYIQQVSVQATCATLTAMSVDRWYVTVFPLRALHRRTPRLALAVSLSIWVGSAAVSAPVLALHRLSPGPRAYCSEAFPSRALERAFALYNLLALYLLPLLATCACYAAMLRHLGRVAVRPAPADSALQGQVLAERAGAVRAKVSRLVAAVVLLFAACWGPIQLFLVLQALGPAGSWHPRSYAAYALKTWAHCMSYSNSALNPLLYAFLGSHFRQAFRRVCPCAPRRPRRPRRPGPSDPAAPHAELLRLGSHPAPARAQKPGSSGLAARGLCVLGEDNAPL
How it was run: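 Concentration-response testing used 15 concentrations in triplicate on human KISS1R-expressing HEK293 cells. Calcium-dependent fluorescence (Ex/Em 480/540) was followed kinetically for 3 min after compound transfer.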

[5] = G protein-coupled receptor (GPCR) small molecule agonists, calcium flux assay: HEK293 wild type cell line counter screen (AID 1920065)
How it was run: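 Fluorescence intensity signals activation. After overnight (18 h) culture and a 1 h calcium dye load at 37 C, compounds are added by pin tool and the plate read at 480/540 nm for 3 min in 1 s steps.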

[6] = p53 small molecule agonists, cell-based qHTS assay with human liver microsomes (AID 1963577);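 note: p53 response element beta-lactamase reporter cells with liver microsomes plus NADPH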
How it was run: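 HLM-supplemented p53RE-bla reporter assay: 16 h compound exposure at 37 C, microsomes and NADPH each 0.5 mg/mL final, read by fluorescence intensity.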

[7] = p53 small molecule agonists, cell-based qHTS assay with rat liver microsomes (AID 1963578)
How it was run: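 Quantitative HTS of the Tox21 10K library: p53RE-bla cells, rat liver microsomes plus NADPH at 0.5 mg/mL final each, 16 h at 37 C, beta-lactamase fluorescence detection.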

[8] = p53 small molecule agonists, cell-based qHTS assay with human liver microsomes: qHTS cell viability counter screen (AID 1963579); note: nearly all actives have a fitted effect of over 45% in size
How it was run: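 Viability of p53RE-bla cells is measured as CellTiter-Glo luminescence following a 16 h, 37 C incubation with compound, liver microsomes from human donors and NADPH.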

[9] = p53 small molecule agonists, cell-based qHTS assay (AID 1963582; active = well fitted activation curve with a large enough effect in the signal ratio in the repeat runs, not every such curve was filed as active; the % refers to the signal ratio)
How it was run: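 After plating, p53RE-bla cells sat 5 h in the incubator; compounds or DMSO vehicle were pinned in; a 16 h incubation at 37 C followed; FRET substrate was added and, 2 h later at RT, fluorescence was measured.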

[10] = target: 5-hydroxytryptamine receptor 2A (Homo sapiens) (UniProt P28223); assay: 5-hydroxytryptamine receptor 2A (HTR2A) small molecule antagonists, cell-based qHTS assay (AID 1963586); note: nearly all actives have a fitted effect of over 45% in size
Sequence of 5-hydroxytryptamine receptor 2A (Homo sapiens) (P28223 whole entry, looked up): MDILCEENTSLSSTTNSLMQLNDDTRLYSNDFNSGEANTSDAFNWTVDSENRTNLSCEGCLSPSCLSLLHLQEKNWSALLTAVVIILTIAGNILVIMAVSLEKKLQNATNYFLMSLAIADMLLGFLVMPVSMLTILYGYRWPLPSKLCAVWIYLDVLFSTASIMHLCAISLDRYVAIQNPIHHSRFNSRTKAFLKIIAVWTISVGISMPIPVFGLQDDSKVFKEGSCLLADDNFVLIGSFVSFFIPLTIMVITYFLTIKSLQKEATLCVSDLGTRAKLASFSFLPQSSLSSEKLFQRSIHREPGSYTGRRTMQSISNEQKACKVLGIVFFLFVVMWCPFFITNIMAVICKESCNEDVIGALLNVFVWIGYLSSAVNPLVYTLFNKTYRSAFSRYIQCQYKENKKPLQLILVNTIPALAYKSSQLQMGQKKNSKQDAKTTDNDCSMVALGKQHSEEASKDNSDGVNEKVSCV
How it was run: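 CHO cells stably expressing human HTR2A were plated for 18 h at 37 C, then loaded with calcium dye for 1 h. Compounds were preincubated 5 min at room temperature before DOI (4 nM solution) was added. Kinetic fluorescence was read for 3 min.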

[11] = target: 5-hydroxytryptamine receptor 2A (Homo sapiens) (UniProt P28223); assay: 5-hydroxytryptamine receptor 2A (HTR2A) small molecule agonists, cell-based qHTS assay (AID 1963587); note: nearly all actives have a fitted effect of over 30% in size
How it was run: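 HTR2A-CHO cells, plated 18 h at 37 C/5% CO2, dye-loaded 1 h at 37 C; compounds in DMSO added by pin tool (agonist mode). Intracellular calcium flux read as kinetic fluorescence on FDSS over 2 min at 1 s intervals.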

[12] = target: Muscarinic acetylcholine receptor M1 (Homo sapiens) (UniProt P11229); assay: Cholinergic receptor muscarinic 1 (CHRM1) small molecule antagonists, cell-based qHTS assay (AID 1963588); note: nearly all actives have a fitted effect of over 40% in size
Sequence of Muscarinic acetylcholine receptor M1 (Homo sapiens) (P11229 whole entry, looked up): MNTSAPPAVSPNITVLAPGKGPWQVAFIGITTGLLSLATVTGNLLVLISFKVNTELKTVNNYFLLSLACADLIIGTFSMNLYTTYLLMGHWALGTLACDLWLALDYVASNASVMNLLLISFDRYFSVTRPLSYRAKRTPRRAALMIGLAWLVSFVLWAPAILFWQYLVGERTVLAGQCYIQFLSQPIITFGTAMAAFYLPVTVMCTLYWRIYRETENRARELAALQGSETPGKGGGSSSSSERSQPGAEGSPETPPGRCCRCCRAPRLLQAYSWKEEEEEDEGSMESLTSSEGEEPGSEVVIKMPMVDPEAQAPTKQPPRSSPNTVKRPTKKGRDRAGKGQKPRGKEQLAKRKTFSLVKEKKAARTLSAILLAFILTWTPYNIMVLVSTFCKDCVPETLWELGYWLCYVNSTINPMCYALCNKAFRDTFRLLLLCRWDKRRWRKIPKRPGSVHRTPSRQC
How it was run: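 Compounds were tested at 15 concentrations in three independent runs. Dye-loaded CHRM1-CHO cells were exposed 5 min at room temperature before stimulation by acetylcholine added at 50nM. Intracellular calcium was read kinetically on FDSS for 3 min.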

[13] = target: Muscarinic acetylcholine receptor M1 (Homo sapiens) (UniProt P11229); assay: Cholinergic receptor muscarinic 1 (CHRM1) small molecule agonists, cell-based qHTS assay (AID 1963589); note: nearly all actives have a fitted effect of over 35% in size
How it was run: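 Fluorescent calcium dye reports M1 activation in stably transfected CHO cells. Compounds, 15 concentrations, added after 1 h dye loading at 37 C; kinetic reading at 1 sec intervals.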

[14] = cAMP Responsive Elements (CRE) small molecule agonists, cell-based qHTS assay (AID 1963590)
How it was run: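 Compound exposure lasted 3 h at 37 C/5% CO2 in CRE-bla HEK 293T cells grown in assay medium with 10% dialyzed FBS and 25 mM HEPES. Reporter signal came from LiveBLAzer B/G FRET substrate, 2 h, room temperature.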

[15] = cAMP Responsive Elements (CRE) small molecule antagonists, cell-based qHTS assay (AID 1963591; active = well fitted inhibition curve with a large enough effect in the signal ratio in the repeat runs, not every such curve was filed as active; the % refers to the signal ratio)
How it was run: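 Stimulation used NKH477 at a final 0.25 uM for 3 h in compound-treated CRE-bla HEK293T cells, seeded 18 h beforehand. Reporter activity was measured with LiveBLAzer B/G FRET substrate after 2 h at room temperature.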

[16] = target: Beta-2 adrenergic receptor (Homo sapiens) (UniProt P07550); assay: Adrenergic beta2 receptor (ADRB2) small molecule antagonists, cell-based qHTS assay (AID 1963592); note: series mostly up to about 92 µM; nearly all actives have a fitted effect of over 50% in size
Sequence of Beta-2 adrenergic receptor (Homo sapiens) (P07550 whole entry, looked up): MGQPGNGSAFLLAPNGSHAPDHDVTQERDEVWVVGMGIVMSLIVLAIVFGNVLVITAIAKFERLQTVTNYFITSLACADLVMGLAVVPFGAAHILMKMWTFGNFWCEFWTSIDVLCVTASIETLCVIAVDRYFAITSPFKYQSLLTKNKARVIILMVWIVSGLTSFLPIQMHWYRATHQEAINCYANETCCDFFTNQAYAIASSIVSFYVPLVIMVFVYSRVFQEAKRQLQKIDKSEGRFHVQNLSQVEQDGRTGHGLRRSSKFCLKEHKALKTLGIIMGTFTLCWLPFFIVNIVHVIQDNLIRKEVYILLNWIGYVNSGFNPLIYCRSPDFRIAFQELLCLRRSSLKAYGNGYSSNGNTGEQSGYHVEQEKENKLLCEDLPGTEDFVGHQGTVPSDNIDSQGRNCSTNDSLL
How it was run: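 Assay format: CHO-ADRB2 cells, 18-20hr seeding at 37C/5% CO2, then compound plus 1nM isoproterenol agonist mix for 0.5hr RT. Homogeneous time-resolved fluorescence cAMP detection after 1hr, expressed as 665/615 nm ratio.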

[17] = target: D(2) dopamine receptor (Homo sapiens) (UniProt P14416); assay: Dopamine D2 receptor (DRD2) small molecule agonists, cell-based qHTS assay (AID 1963594); note: nearly all actives have a fitted effect of over 35% in size
Sequence of D(2) dopamine receptor (Homo sapiens) (P14416 whole entry, looked up): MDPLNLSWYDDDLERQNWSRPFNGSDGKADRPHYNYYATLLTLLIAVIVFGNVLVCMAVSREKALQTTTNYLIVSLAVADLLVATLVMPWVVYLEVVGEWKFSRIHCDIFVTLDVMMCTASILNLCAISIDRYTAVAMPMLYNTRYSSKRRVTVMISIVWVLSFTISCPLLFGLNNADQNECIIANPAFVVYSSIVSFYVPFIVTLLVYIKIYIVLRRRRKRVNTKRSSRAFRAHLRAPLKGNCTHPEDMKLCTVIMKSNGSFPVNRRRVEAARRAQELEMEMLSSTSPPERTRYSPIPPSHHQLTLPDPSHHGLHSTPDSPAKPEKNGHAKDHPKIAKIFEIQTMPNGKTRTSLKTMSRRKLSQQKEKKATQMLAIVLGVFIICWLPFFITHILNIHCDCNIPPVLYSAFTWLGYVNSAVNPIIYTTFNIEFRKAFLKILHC
How it was run: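 HEK293 cells stably expressing DRD2 were cultured 24 h at 37 C, then given Ro20-1724 (0.1 mM final) and compounds for 10 min at room temperature. NKH477 (200nM) was then added for 30 min. cAMP was read by HTRF.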

[18] = target: D(2) dopamine receptor (Homo sapiens) (UniProt P14416); assay: Dopamine D2 receptor (DRD2) small molecule antagonists, cell-based qHTS assay (AID 1963595; active = well fitted inhibition curve with a large enough effect in the signal ratio in the repeat runs, with a control signal flat; the % refers to the signal ratio)
How it was run: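 Antagonism was scored as restored cAMP in HEK293-DRD2 cells. These cells were stimulated with 200 nM NKH477 and 12 nM quinpirole for 30 min at room temperature, in the presence of 0.1 mM Ro20-1724.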

[19] = target: Beta-2 adrenergic receptor (Homo sapiens) (UniProt P07550); assay: Adrenergic beta2 receptor (ADRB2) small molecule agonists, cell-based qHTS assay (AID 1963593);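 note: CHO cells stably overexpressing human ADRB2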
How it was run: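 CHO cells stably over-expressing ADRB2 were plated overnight at 37C, then dosed with compounds plus a stimulation mix containing 100uM IBMX and 25uM Ro-20-1724 for 0.5hr at room temperature. cAMP was measured by HTRF competition, 1hr.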
% is set by controls: 0 for no effect and ±100 for the full control effect.

O=C1CCCc2ccccc21
inactive: Potency [1] | Potency [2] | Potency [3] | Potency [4] | Potency [5] | Potency [6] | Potency [7] | Potency [8] | Potency [9] | Potency [10] | Potency [11] | Potency [12] | Potency [13] | Potency [14] | Potency [15] | Potency [16] | Potency [17] | Potency [18]

C[C@@H]1CCC[C@H](C)N1
inactive: Potency [1] | Potency [2] | Potency [3] | Potency [4] | Potency [5] | Potency [6] | Potency [7] | Potency [8] | Potency [9] | Potency [13] | Potency [14] | Potency [15] | Potency [16] | Potency [17] | Potency [18]

CCN(CC)C(=O)C1CN2CCc3cc(OC)c(OC)cc3C2CC1OC(C)=O (centres undefined)
inactive: Potency [1] | Potency [2] | Potency [3] | Potency [4] | Potency [5] | Potency [6] | Potency [7] | Potency [8] | Potency [9] | Potency [10] | Potency [11] | Potency [13] | Potency [14] | Potency [15] | Potency [16] | Potency [19] | Potency [17] | Potency [18]

Nc1c(NC/C=C\COc2cc(CN3CCCCC3)ccn2)c(=O)c1=O
inactive: activity change, negative = cytotoxicity [1] 1.77% [at 19 µM] | activity, positive = activation [2] -5.23% [at 19 µM] | activity change [3] -0.254% [at 11.8 µM, hits give high values] | activation [4] 1.38% [at 15.8 µM] | activation [5] 0.206% [at 11.8 µM] | activation [6] -4.01% [at 13.5 µM] | activation [7] 0.229% [at 13.6 µM] | activity change, negative = cytotoxicity [8] 5.4% [at 13.5 µM] | activation [9] -1.45% [at 13.5 µM] | activity, negative = inhibition [10] -23.4% [at 12.7 µM] | activation [11] 1.98% [at 15.9 µM] | activation [13] -0.0227% [at 15.8 µM] | activation [14] 0.666% [at 19 µM] | activity change, negative = inhibition [15] -4.15% [at 18.9 µM] | activity change, negative = inhibition [16] 0.774% [at 19 µM] | activation [17] -7.29% [at 19 µM] | activity change, negative = inhibition [18] 0.891% [at 18.9 µM]

OCCC(F)(F)C(F)(F)C(F)(F)C(F)(F)C(F)(F)C(F)(F)F
inactive: Potency [1] | Potency [2] | Potency [3] | Potency [4] | Potency [5] | Potency [6] | Potency [7] | Potency [8] | Potency [9] | Potency [10] | Potency [11] | Potency [12] | Potency [13] | Potency [15] | Potency [16] | Potency [19] | Potency [18]

CC(C)=CCC[C@H](C)CC=O
inactive: Potency [1] | Potency [2] | Potency [3] | Potency [4] | Potency [5] | Potency [6] | Potency [7] | Potency [8] | Potency [9] | Potency [14] | Potency [15] | Potency [19] | Potency [17] | Potency [18]

CC(C)OC=O
inactive: Potency [1] | Potency [2] | Potency [3] | Potency [4] | Potency [5] | Potency [6] | Potency [7] | Potency [8] | Potency [9] | Potency [10] | Potency [11] | Potency [13] | Potency [15] | Potency [16] | Potency [19] | Potency [17] | Potency [18]

CN1C(=O)CC(C)(c2ccccc2)C1=O (centres undefined)
inactive: Potency [1] | Potency [2] | Potency [3] | Potency [4] | Potency [5] | Potency [6] | Potency [7] | Potency [8] | Potency [9] | Potency [10] | Potency [11] | Potency [13] | Potency [14] | Potency [15] | Potency [16] | Potency [19] | Potency [17] | Potency [18]
